# The list is not random: actives were taken first. Their share in the collection is about 20%.
# Shiga inhibitor – A qHTS for Small Molecule Inhibitors of Shiga Toxin | Vero cells, Shiga toxin protein synthesis inhibition reporter | inhibition, % at 38.7 µM | 290,000 compounds, 9.2% hits | AID 2315, 2010; in the data active means inhibition mostly above about 28%, no sharp cut-off; inactive means mostly below about 43%
# HCMV antiviral – qHTS Assay for inhibitors of the human cytomegalovirus (HCMV); HFF cells, HCMV-luciferase reporter, 72 h; stronger effect = lower value; activity change, negative = inhibition, % at 57.5 µM; 410,000 compounds, 4.5% hits; in the data active means activity change below about -60%; inconclusive means no clear call, values can overlap the other calls; inactive means above about -39%
#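 Cell-based, HFFs, 1000 cells/well, 16 h 37C; cpds in DMSO + HCMV-luc, MOI 1 PFU/cell; 72 h 37C; OneGlo luminescence after 5 min RT; norm. to buffer vs Salinomycin 10uM.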
# Cycloheximide cs – Cycloheximide Counterscreen for Small Molecule Inhibitors of Shiga Toxin; cell reporter, cycloheximide protein synthesis inhibition counterscreen; max response, %; 300,000 compounds, 12% hits; AID 2314, 2010; in the data active means max response mostly above about 13%, no sharp cut-off; inactive means mostly below about 14%; further: read at 38.3 µM for the half of the compounds with a filed dose
# Pf growth 48h – Primary qHTS for delayed death inhibitors of the malarial parasite plastid, 48 hour incubation; 310,000 compounds, 5.9% hits; P. falciparum luciferase growth in erythrocytes, 48 h; Potency, µM (highest dose often 28.7 µM), actives largely listed as inhibitors
#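 A one-generation exposure of luciferase-tagged malaria parasites in RPMI 1640/Albumax erythrocyte culture, 37 C and 5% CO2. Inhibition is inferred from decreased luminescence after adding detection reagent.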
# Pf growth 96h – Primary qHTS for delayed death inhibitors of the malarial parasite plastid, 96 hour incubation | P. falciparum luciferase reporter growth, 96 h | Potency, µM (series often up to 28.7 µM), most hits filed as inhibitors | 320,000 compounds, 6.9% hits | AID 504834, 2011
#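 Luminescence readout: decreased luciferase signal marks inhibited growth of reporter-expressing P. falciparum in infected red cells (2% hematocrit, 0.05% parasitemia final), exposed to compound two generations (96 h, 37 C, 5% CO2).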
# Numbers stand for hits; - = inactive; ? = inconclusive; . = no result shown; [ ] = dose if it differs, or a comment. Unless noted, the call rests on the fitted dose curve; in most records, active means well fitted inhibition curve with a large enough effect; inconclusive means small, poorly fitted or top-dose-only effect, or another doubt; inactive means no such curve, though single readings can be large or run the other way.
SMILES,Shiga inhibitor,HCMV antiviral,Cycloheximide cs,Pf growth 48h,Pf growth 96h
O=C(Nc1ccc(-c2nc3ccccc3[nH]2)cc1)C1CCCN(Cc2ccn[nH]2)C1 (stereo unspecified),.,-,.,.,.
COc1cccc2c1C(=O)c1c(O)c3c(c(O)c1C2=O)CC(O)(C(C)=NO)CC3OC1CC(N)C(O)C(C)O1 (stereo unspecified),.,-99.6,.,.,.
CC(=O)c1ccc(OC(=O)N(C)c2ccccc2)cc1,66,-,36,-,-
Cc1ccc(CC2C(=O)N(c3cc(Cl)ccn3)C(=O)C2C)cc1 (stereo unspecified),43,-,23,-,-
CCNC(=S)N/N=C(\C)c1ccc2ccccc2c1,-,.,-,?,-
O=S(=O)(c1ccc2c(c1)OCCO2)N1CCN(c2ncnc3sccc23)CC1,-,-90.7,-,?,-[5.75 µM]
CCOc1ccc(OCCCC(=O)Nc2cc(S(=O)(=O)N3CCOCC3)ccc2N2CCOCC2)cc1,.,-90.3,.,.,.
CCN(Cc1cnn(C)c1)C(=O)c1cc(COc2ccc(F)cc2F)on1,-,-,15,-,-
CCOc1ccc(C2=NC(c3cccs3)=Nc3ccc(CC)cc3N2)cc1OCC,.,-,.,.,.
O=C(COC(=O)CC1SC(N2CCCC2)=NC1=O)Nc1ccc(Br)cc1 (stereo unspecified),.,-,.,-,-
COc1ccc(CCNC(=O)CSc2nc3c(sc(=S)n3-c3ccccc3)c(=O)[nH]2)cc1OC,.,-,.,.,.
Cc1ccc2cc(/C=N/NC(=O)[C@H](C)NC(=O)OC(C)(C)C)c(Cl)nc2c1,-,-,-,-,-
COCCCN(C(C)=O)c1nc(-c2ccc(OC)cc2)cs1,-,-,-,-,-
CCOc1ccc(NC(=S)NNc2ccnc3cc(Cl)ccc23)cc1,-,-,-,?,2.08µM
CCC(C)C(NC(=O)C(C)NC(=O)CNC(=O)CNC(=O)OCc1ccccc1)C(=O)OC (stereo unspecified),-,-,-,-,?
Cc1[nH]c2ccccc2c1/C=C/C(=O)c1ccccc1,86.5,-,24.9,-,-
CC(=O)c1c(C)[nH]c(C(=O)OCC(=O)N2CCc3ccccc3C2)c1C,.,-,.,?,?
Cc1ccc(-c2n[nH]c(Cc3ccccc3)n2)cc1,74.5,-,48.6,-,-
CCCCc1cc(=O)oc2cc(C)cc(OCC(=O)N3C[C@H]4C[C@@H](C3)c3cccc(=O)n3C4)c12,-,-,-,10µM,?
Cc1ccccc1S(=O)(=O)NC(=O)C1(C)CCN1C(=O)CC(c1ccccc1)c1ccccc1 (stereo unspecified),.,-,.,.,.
CN(CC(=O)Nc1c(Cl)cccc1Cl)C(=O)CNC(=O)c1ccco1,.,-,.,-,-
CCN(C(=O)Cn1cnc2onc(-c3ccc(F)cc3)c2c1=O)c1ccc(OC)cc1,.,-,.,.,.
CCOc1ccc(N2C(=O)/C(=C/c3cc(OC)c(OC)c(OC)c3)N(CC(=O)OC)C2=S)cc1,-,-,-,?,?
COc1cccc(/C=C2\SC(N3CCC(C)CC3)=NC2=O)c1OC,-,-,13,?,-
COC(=O)c1ccc(/C=C/c2c(-c3ccsc3)oc3ccc(N4CCOCC4)cc23)cc1,-,-,-,?,13µM
SMILES,Shiga inhibitor,HCMV antiviral,Cycloheximide cs,Pf growth 48h,Pf growth 96h
CCC(CO)Oc1cc(NCc2ccc(C(C)(C)C)cc2)c2ncn(C(C)C)c2c1 (stereo unspecified),.,-,.,.,.
COc1cccc(NC(=O)CN(C)C(=O)c2ccc(-c3ccccc3Cl)o2)c1,-,-,11,0.29µM,?
NS(=O)(=O)c1ccc(N/N=C/c2ccccc2C(=O)O)c([N+](=O)[O-])c1,-,-,-,-,-
CC1CCCN(CCCNC(=O)c2cc3c(s2)-c2ccccc2OC3)C1 (stereo unspecified),-,-67,-,?,-
O=C(Nc1ccc(F)cc1)N1CCCN(c2ccc(C(F)(F)F)cn2)CC1,-,-62,-,?,?
Clc1ccc(CSc2ncn(-c3ccccc3)n2)cc1,-,-,31,-,-
COC(=O)c1ccc(NC(=O)CN(C)S(=O)(=O)c2ccc3c(c2)CCCC(=O)N3)cc1,.,-,.,.,.
Cc1c(C(=O)O)cccc1-c1ccc(/C=N/Nc2ccc(Br)cc2)o1,139.6,-,106.1,-,-
N#CC1=C2CCCCC2(O)NC1=O (stereo unspecified),.,-,.,.,.
COc1ccc(NC(=O)CC2C(=O)N(c3cccc(OC)c3)C(=O)N2Cc2ccc3c(c2)OCO3)cc1 (stereo unspecified),.,-,.,.,.
O=C(NC1CCCCC1)C(c1cccnc1)N(C(=O)CCl)c1cccc(Cl)c1 (stereo unspecified),-,-104,-,?,?
COc1ccc(-c2nnc(CSc3nnc(-c4ccncc4)n3C3CCCCC3)o2)cc1OC,-,-,-,?,9.3µM
Cc1ccc(-c2nc(-c3ccncc3)no2)cc1Cl,61,-,28,-,-
O=C(NCCCn1ccnc1)/C(=C\c1ccccc1Cl)NC(=O)c1ccccc1,-,-,-,-,-
Fc1ccc(N2CCN(C(c3cccs3)c3nnnn3C3CCCC3)CC2)cc1 (stereo unspecified),-,?,-,10µM,-
CC(C)CCN(C(=O)Cc1ccc(Cl)c(Cl)c1)c1c(N)n(Cc2ccccc2)c(=O)[nH]c1=O,-,-,-,-,?
C[C@@H]1CN([C@H](C)CO)C(=O)c2cc(Br)cnc2O[C@H]1CN(C)Cc1cccnc1,.,-,.,.,.
CCCCCOc1ccc(NC(=O)c2cc(SC)ccc2Cl)cc1,-,-60,-,-,-
O=C(NCC(=O)N(Cc1ccc(F)cc1)C(C(=O)NC1CCCC1)c1ccco1)c1ccco1 (stereo unspecified),-,?,-,-,.
COc1ccc2c3c(n(C)c2c1)[C@@H](CO)N(C(=O)Cc1ccccn1)CC31CCN(C)CC1,.,-,.,.,.
CCC(C)(C)NC(=S)Nc1ccc(-c2nc3ccc(C)cc3s2)cc1,82,-,44,-,-
COc1ccc(N(Cc2ccccc2)C(=O)c2nc(S(C)(=O)=O)ncc2Cl)cc1,.,-101,.,.,.
OC(c1cccc(Cl)c1)c1nc(-c2ccoc2)cs1 (stereo unspecified),.,-,.,.,.
CC(C)C[C@@]12C(=O)N(c3cccc(F)c3)C(=O)N1[C@H](c1ccc(Br)cc1)[C@@H]1C(=O)N(C(C)(C)C)C(=O)[C@@H]12,.,-,.,13µM,5.2µM
CCN(CC)CC(O)COc1ccccc1C(=O)CCc1ccccc1 (stereo unspecified),-,-,-,1.5µM,.
CSc1ccc(N=Nc2c(C)[nH]n(C)c2=O)cc1,67.5,-,46.1,?,?
CC(NC(=O)CCCCCNC(=O)N1CCn2c1nc1ccccc12)c1ccccc1 (stereo unspecified),-,-73,-,?,?
